Bioassay records as filed in PubChem BioAssay.
DUX4 inh – blocks DUX4-driven transcriptional activation. 293T-iDUX4 ZSCAN4-Gaussia luciferase reporter, 24 h; stronger effect = lower value. activity change, negative = inhibition, % (test concentration not listed). 37,000 tested, 0.8% active;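 active means mean inhibition of at least 10% in the main channel, exceeding the control channel by a set limit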;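 further: 0% = median of neutral control wells and -100% = median of positive control wells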
Active calls of the source: *. The sample as a whole holds a higher share of hits than the screen did.

SMILES	DUX4 inh
CCCN1[C@@H]2c3cccc(=O)n3C[C@H]1[C@H](CO)[C@H]2C(=O)N(C)C	6
O=C(Cc1ccncc1)N1CCCCN2[C@H](CO)[C@H](c3ccc(-c4ccncc4)cc3)[C@@H]2C1	12
COC(=O)[C@@H]1[C@@H](CO)[C@@H]2Cn3c(ccc(-c4cncnc4)c3=O)[C@H]1N2S(=O)(=O)c1ccccc1C	-17*
O=C(Cc1ccncc1)N1CCCCN2[C@H](CO)[C@@H](c3ccc(C#Cc4ccccc4F)cc3)[C@H]2C1	-28*
COC(=O)[C@H]1[C@H](CO)[C@H]2Cn3c(ccc(-c4cccc(OC)c4)c3=O)[C@@H]1N2C(=O)c1cnccn1	-3
COC(=O)[C@H]1[C@H](CO)[C@H]2Cn3c(ccc(-c4cccnc4)c3=O)[C@@H]1N2S(=O)(=O)c1ccccc1C	-2
O=C(Cc1ccncc1)N1CCCCN2[C@@H](CO)[C@@H](c3ccc(-c4ccncc4)cc3)[C@@H]2C1	14
O=C(Cc1ccccc1)N1C[C@@H]2[C@H](c3ccccc31)[C@@H](CO)N2Cc1ccccc1	1
O=C(Cc1ccccc1)N1CC2(C1)[C@@H](c1ccccc1)[C@H](CO)N2Cc1cccc(F)c1	-10
COC(=O)[C@@H]1[C@@H](CO)[C@@H]2Cn3c(ccc(-c4cccnc4)c3=O)[C@H]1N2S(=O)(=O)c1ccccc1C	2
